The results in this text go back to paper PMC10668032, “Altered binding affinity of SIX1-Q177R correlates with enhanced WNT5A and WNT pathway effector expression in Wilms tumor”.

In all, about 33,000 sequences were measured (“e-score”: median about -0.053, highest 2% from about 0.38 on). What follows is part of a selection rich in the highest values, with near analogues and random picks from the rest.

This test addresses T1, SIX1 homeodomain (reference allele) (human, UniProt Q15475 108-198).
T1 sequence: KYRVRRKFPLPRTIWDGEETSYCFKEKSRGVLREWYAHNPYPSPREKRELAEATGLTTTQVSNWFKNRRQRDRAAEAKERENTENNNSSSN
Nature of the test: universal protein binding microarray; Universal all-10-mer PBM (8x60K, AMADID 030236), 300 nM GST-tagged protein, Alexa Fluor 488 anti-GST; buffer, salt, pH and temperature not stated (as in Berger); high values mean tight binding. The following applies: protein: ivt; tags: N-terminal GST; dsDNA, one strand shown. The method, boiled down:
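GST-tagged homeodomains were made by in vitro transcription/translation and quantified by anti-GST western blot against a recombinant GST standard curve. They were applied in duplicate at 300 nM final concentration to universal 'all 10-mer' protein binding microarrays (8×60K format). Binding was quantified as 8-mer E-scores with the Universal PBM Analysis Suite.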
In the case of CTTGTATA, the binding signal was found to be 0.213 ± 0.0563 E-score.
The result for ATACCTTA reads 0.385 ± 0.0525 E-score; that for TAGTATAA, 0.199 ± 0.033 E-score; that for AGGATATA, 0.346 ± 0.0479 E-score.
The result for GAGTGAGA reads 0.234 ± 0.0134 E-score.
The figure for ATGCATGA is 0.162 ± 0.0129 E-score.
Take AAAGGATC: the binding signal was 0.279 ± 0.0681 E-score.
The result for ATACTTTC reads 0.16 ± 0.145 E-score; that for AACTATCC, 0.281 ± 0.0413 E-score.
For TATGATAA, the binding signal amounted to 0.17 ± 0.026 E-score.
Take GGGTATTA: the binding signal is 0.393 ± 0.0546 E-score.
The figure for CCAGATCG is 0.292 ± 0.0492 E-score.
With CCCATATA, the binding signal came to 0.309 ± 0.0133 E-score.
The result for AGAGTATA reads 0.262 ± 0.0847 E-score.
Consider CTGTATGA, for which the binding signal came to 0.187 ± 0.0219 E-score.
The figure for CACTATCA is 0.276 ± 0.0303 E-score; for AGATCTCG it is 0.214 ± 0.0497 E-score; for CTACGATA it is 0.321 ± 0.0303 E-score.
As to TACCTCGA, the binding signal was found to be 0.159 ± 0.0128 E-score.
The figure for TACAGATA is 0.267 ± 0.0119 E-score; for CATCGAAG it is 0.178 ± 0.0656 E-score.
The result for AGATCCCA reads 0.213 ± 0.0026 E-score; that for ATCCTAAA, 0.184 ± 0.0231 E-score.
On to ACGGATAT, for which the binding signal was 0.4283 ± 0.00251 E-score.
Consider CAGGATGA, for which the binding signal was determined as 0.183 ± 0.0851 E-score.
The figure for ACATGAGA is 0.183 ± 0.0219 E-score; for AATCCGCT it is 0.191 ± 0.0498 E-score.
With TATATCCA, the binding signal was 0.335 ± 0.0312 E-score.
On to ATTTAATA, for which the binding signal was determined as 0.164 ± 0.0598 E-score.
The figure for ATATCAAT is 0.421 ± 0.0559 E-score.
The result for GATCACCC reads 0.407 ± 0.0371 E-score.
The result for CGGATATA reads 0.422 ± 0.00574 E-score; that for GGGTTAGA, 0.16 ± 0.0278 E-score; that for GATAATGC, 0.16 ± 0.00226 E-score.
GCATCATA: the binding signal was 0.183 ± 0.0507 E-score.
As to CGGATACA, the binding signal amounted to 0.446 ± 0.0132 E-score.
The figure for CCGTCTCG is 0.232 ± 0.00359 E-score; for ACTCCATC it is 0.162 ± 0.00629 E-score.
ACACCTGT: the binding signal was 0.277 ± 0.00124 E-score.
The figure for CCTATACC is 0.311 ± 0.00556 E-score.
The figure for CGGGGATC is 0.396 ± 0.0226 E-score; for CCGGATCC it is 0.424 ± 0.034 E-score; for AGGATCAA it is 0.352 ± 0.036 E-score.
The figure for CTATATCA is 0.412 ± 0.033 E-score; for GTATCTTA it is 0.312 ± 0.0466 E-score; for AGGATCTC it is 0.292 ± 0.0258 E-score.
For the sequence ACATACCC, the binding signal stood at 0.194 ± 0.0165 E-score.
The figure for GACAGATC is 0.286 ± 0.0143 E-score.
The result for AATACATA reads 0.242 ± 0.0372 E-score.
The figure for ATACAGCA is 0.221 ± 0.0273 E-score; for ACTGATCG it is 0.156 ± 0.0405 E-score; for GCAGTATA it is 0.205 ± 0.0152 E-score.
As for GGTAGATA, the binding signal stood at 0.336 ± 0.0074 E-score.
The result for ATCCAACA reads 0.293 ± 0.0336 E-score.
Take AGAGCGAT: the binding signal was determined as 0.159 ± 0.0536 E-score.
The result for GTATCAAC reads 0.475 ± 0.0103 E-score.
The figure for GAAACACC is 0.189 ± 0.0066 E-score.
The figure for TCGTCTCA is 0.22 ± 0.0818 E-score; for GATAGTTA it is 0.153 ± 0.035 E-score.
CGTATTTA: the binding signal stood at 0.169 ± 0.0073 E-score.
With CCGGATGA, the binding signal amounted to 0.275 ± 0.0448 E-score.
The result for ATACCAAC reads 0.367 ± 0.0126 E-score; that for ATCTCGGC, 0.164 ± 0.0197 E-score; that for AGATATTA, 0.234 ± 0.119 E-score.
The figure for ACACCCTA is 0.31 ± 0.00433 E-score; for ATACCGAC it is 0.341 ± 0.0139 E-score.
The figure for ATACGTAT is 0.421 ± 0.00632 E-score; for ATATCGTA it is 0.402 ± 0.0509 E-score.
For CTAGTATA, the binding signal came out at 0.242 ± 0.0487 E-score.
The result for ATATCGCC reads 0.441 ± 0.0115 E-score.
The figure for ATACCCTC is 0.441 ± 0.0106 E-score; for ACCGTATA it is 0.278 ± 0.0281 E-score.
As to GGATATGA, the binding signal came to 0.356 ± 0.0113 E-score.
The result for AGTGTACC reads 0.16 ± 0.0592 E-score.
The result for ACCTGATC reads 0.31 ± 0.0291 E-score.
In the case of ATATCATG, the binding signal worked out at 0.458 ± 0.0133 E-score.
The figure for GCGATACC is 0.4835 ± 0.00434 E-score; for CCAGATAA it is 0.234 ± 0.0252 E-score.
The result for CAGGGATA reads 0.328 ± 0.0119 E-score.
The result for AACCTATA reads 0.205 ± 0.0654 E-score; that for TCCGATAA, 0.223 ± 0.0291 E-score; that for CAACGATC, 0.277 ± 0.0168 E-score.
In the case of GATTGAGA, the binding signal stood at 0.151 ± 0.0232 E-score.
The figure for ACCGCTAT is 0.216 ± 0.0322 E-score; for GATACGGC it is 0.4543 ± 0.00163 E-score.
The result for AGGCGGAT reads 0.346 ± 0.0312 E-score.
